RORg inh: inhibitors of mouse ROR gamma transcriptional activity | 310,000 compounds, 5.4% hits | Drosophila S2 Gal4-RORgamma UAS-luciferase reporter, 20 h | Potency, µM (titrated, usually from 53.6 µM), usual class: inhibitors | P51450; note: nearly all actives have a fitted effect of over 60% in size
Target sequence (P51450 whole entry, looked up, the tested form may be a part): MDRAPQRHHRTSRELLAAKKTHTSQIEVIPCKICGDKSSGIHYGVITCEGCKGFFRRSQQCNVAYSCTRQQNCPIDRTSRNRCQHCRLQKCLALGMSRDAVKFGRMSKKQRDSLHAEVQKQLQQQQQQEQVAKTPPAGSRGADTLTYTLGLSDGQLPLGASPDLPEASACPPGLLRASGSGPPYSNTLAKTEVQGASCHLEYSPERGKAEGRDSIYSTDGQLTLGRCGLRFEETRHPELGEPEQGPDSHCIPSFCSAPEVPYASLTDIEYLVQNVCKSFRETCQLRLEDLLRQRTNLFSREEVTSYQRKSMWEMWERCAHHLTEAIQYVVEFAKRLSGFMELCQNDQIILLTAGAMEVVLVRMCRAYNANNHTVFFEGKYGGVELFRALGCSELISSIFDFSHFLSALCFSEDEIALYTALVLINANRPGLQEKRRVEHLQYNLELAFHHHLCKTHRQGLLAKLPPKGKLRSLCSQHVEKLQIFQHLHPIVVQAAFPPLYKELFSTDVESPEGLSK
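In this cell-based reporter format, copper sulfate (700 uM final) drives Gal4–ROR gamma fusion expression from a metallothionein promoter in Drosophila Schneider cells; compounds preincubated 1 hr, reporter read after 20 hr at ambient temperature.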
CtBP-E1A blk: CtBP/E1A binding inhibition | activity change, % (no concentration beside the values) | 340,000 compounds, 0.49% hits | AlphaScreen GST-E1A/His-CtBP binding, 1536-well; stronger effect = lower value; in the data active = activity change below about -65%; inconclusive = mostly about -30% to -63%
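In 5 uL wells, 23 nL compound meets equimolar GST-E1A and His-CtBP (5X stock 125 nM each) for 2 h, 37 °C. Beads (5X, 50 ug/mL) then 1 h, 37 °C, dark.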
PKM2 activator: activators of human pyruvate kinase M2; Potency, µM (series often up to 57.5 µM), actives largely listed as activators; AID 1631; purified PKM2, Kinase-Glo ATP luminescence, activation; response scale: 0% is enzyme alone, no compound; 260,000 compounds, 0.34% hits; P14618; note: nearly all actives have a fitted effect of over 55% in size
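hPK-M2, >95% pure; 0.1 mM ADP / 0.5 mM PEP final; imidazole pH7.2 buffer w/ 7 mM MgCl2, 50 mM KCl; 1 h RT; Kinase-Glo lum. Intermediate enzyme activity for dual inhibitor/activator qHTS.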
VP16 counter: Gal4-VP16 reporter inhibition counter-screen; 310,000 compounds, 3.5% hits; Drosophila S2 Gal4-VP16 UAS-luciferase, luminescence, 20 h; Potency, µM (highest dose often 53.6 µM), actives largely listed as inhibitors;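 note: Gal4-VP16 expression switched on by copper sulfate through the metallothionein promoter; nearly all actives have a fitted effect of over 50% in size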
Six1-Eya2 inh: blocks human Six1 binding to Eya2; Q15475+O00167; AlphaScreen GST-Six1/His-Eya2 binding, biochemical; stronger effect = lower value; activity change, % (no concentration beside the values); 360,000 compounds, 0.56% hits; AID 651725; in the data active = activity change below about -65%; inconclusive = mostly about -30% to -63%
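Six1/Eya2 binding was read as AlphaScreen signal after compounds were pinned into GST-Six1 plus His-tagged Eya2 (5X stock 250/500 nM) in pH 8.0 Tris/NaCl/TCEP buffer, beads added, then incubated 1 h, 37 C, dark.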
Of the large screens only hits and unclear results are named; the others gave an inactive call. Shown are actives, neighbours in structure and some others; about 5.6% of the full set was active somewhere. Unless noted, calls come from the whole dose curve; as a rule, active = well fitted curve in the direction sought with a large enough effect; inconclusive = small, poorly fitted or top-dose-only effect, or another doubt; inactive = no such curve, though single readings can be large; an effect the other way counts as inactive or inconclusive.

O=S(=O)(c1ccc2c(c1)C(=NO)c1cc(S(=O)(=O)N3CCCCC3)ccc1-2)N1CCCCC1	RORg inh 3.5µM, VP16 counter 3.2µM
NNc1nc2sc3c(c2c(=O)[nH]1)CCc1ccccc1-3	RORg inh 15.8µM, VP16 counter 17.8µM
Oc1ccc(Nc2nc(-c3ccc4ccccc4c3)cs2)cc1	none (no result: CtBP-E1A blk, Six1-Eya2 inh)
CCC(=O)NNC(=S)NC(=O)c1ccc(C)cc1	RORg inh 3.2µM, VP16 counter 18µM
COc1ccc(/C=C/CN2CCCC(CO)(Cc3cccc(Cl)c3)C2)cc1 (stereo not drawn)	VP16 counter inconclusive
CC(C)Oc1cccc(-c2cc(C(=O)NC(=S)N(C)c3ccccc3C(=O)O)c3ccccc3n2)c1	RORg inh 11µM, VP16 counter inconclusive
Cc1cccc(C(=O)NC(=S)NNC(=O)COc2c(C)cccc2C)c1	RORg inh 13µM, VP16 counter inconclusive
COc1ccc(N=C2NN=C(c3ccc4c(c3)OCCO4)CS2)cc1	none
Cn1c(=O)n(C)c2cc(NC(=O)COc3ccc(Cl)cc3)ccc21	none
CC(C)(C)C(=O)/C=c1\[nH]c(=O)/c(=C\c2ccc(F)cc2)s1	RORg inh inconclusive, VP16 counter inconclusive
COc1ccc(NC(=S)N2CCC(Cc3ccccc3)CC2)cc1	RORg inh 8.91µM, VP16 counter inconclusive
COc1cccc(C(=O)Nc2cc(S(=O)(=O)N3CCOCC3)ccc2N2CCOCC2)c1	none (no result: RORg inh, PKM2 activator, VP16 counter)
Cc1cc(C)c(C)c(S(=O)(=O)NCc2ccc(C(=O)NCC3CCCO3)cc2)c1C (stereo not drawn)	none
CCOC(=O)Cn1c(=O)oc2cc(S(=O)(=O)NCCCc3ccccc3)ccc21	RORg inh inconclusive, VP16 counter 13µM
O=C(CNc1cccc2ccccc12)N/N=C/c1ccc[nH]1	RORg inh 5µM, VP16 counter 14µM
CCOC(=O)C(NC(=O)c1ccccc1)(OCc1ccc(F)cc1)C(F)(F)F (stereo not drawn)	none
Cn1nnc(NC(=O)c2ccccc2)n1	RORg inh inconclusive
O=C(N/N=C/c1ccc([N+](=O)[O-])o1)c1cc(-c2ccc(-c3ccccc3)cc2)nc2ccccc12	RORg inh 0.71µM, VP16 counter 1.1µM
COC(=O)C(C)Oc1ccc(Oc2nc(Cl)ccc2Cl)cc1 (stereo not drawn)	none
O=C(Nc1nccs1)c1sc2cc(Cl)ccc2c1Cl	RORg inh 0.5µM, VP16 counter 2.8µM
Cc1ccccc1/C=c1\s/c(=C\C(=O)C(C)(C)C)[nH]c1=O	RORg inh inconclusive, VP16 counter 0.89µM, Six1-Eya2 inh inconclusive
COc1ccc(CN(C)C(=O)COC(=O)c2cc([N+](=O)[O-])ccc2N2CCCC2)c(OC)c1OC	none (no result: RORg inh, CtBP-E1A blk, PKM2 activator, VP16 counter)
COc1ccc(-c2cc(C(F)(F)F)nc(S(=O)(=O)CCCC(=O)Nc3cc(C)on3)n2)cc1OC	RORg inh 3.5µM, VP16 counter inconclusive (no result: PKM2 activator)
Cc1cccc(-n2c(C)c(C)c3c(N)ncnc32)c1	none
CS(=O)(=O)c1ccc(-c2nnc(NC(=O)c3ccc(S(=O)(=O)N4CCCC4)cc3)o2)cc1	none (no result: RORg inh, PKM2 activator, VP16 counter)
C=CCNC(=O)O/N=C/c1csc([N+](=O)[O-])c1	none
O=C(O)CCCn1cc(NC(=O)COc2ccc(F)cc2)cn1	none (no result: PKM2 activator)
CCN(C[C@H]1N[C@@](CC)(C(=O)OC)[C@H]2C(=O)N(C)C(=O)[C@@H]12)C(=O)Nc1ccccc1	none (no result: RORg inh, PKM2 activator, VP16 counter)
COC(=O)[C@H](Cc1ccccc1)NC(=O)O[C@@H]1C(=O)c2cc(OC)ccc2O[C@H]1c1cccc(OC)c1	none (no result: CtBP-E1A blk, PKM2 activator, Six1-Eya2 inh)
Cc1nnc(SCC(=O)N/N=C/c2cn(-c3ccccc3)nc2-c2ccccc2)n1-c1ccccc1	RORg inh inconclusive
CC1(C)CC(=O)C2=C(C1)OC1=C(C(=O)CC(C)(C)C1)C2c1ccc(O)cc1O	RORg inh 3.2µM, PKM2 activator inconclusive, VP16 counter 6.3µM
COc1ccc(NC(=O)/C(Cl)=C(/Cl)S(=O)Cc2ccccc2Cl)cn1 (stereo not drawn)	RORg inh 1µM, PKM2 activator inconclusive, VP16 counter 4.5µM
FC(F)Sc1ccc(NC(=S)NC2CCCCC2)cc1	RORg inh 8.9µM, VP16 counter inconclusive
O=S(=O)(NC1CCCc2ccccc21)c1cnc[nH]1 (stereo not drawn)	RORg inh 12.6µM, VP16 counter inconclusive
CCCC1S/C(=N/N=C/c2ccco2)NC1=O (stereo not drawn)	RORg inh 1.6µM, VP16 counter 3.2µM
Cc1ccc(-c2cc(C(=O)n3cnc4ccccc43)c3ccccc3n2)cc1C	RORg inh 10µM, VP16 counter 13µM
CC(C)C[C@H](NC(=O)c1nc[nH]c1C(=O)N[C@@H](CC(C)C)C(=O)OCc1ccccc1)C(=O)OCc1ccccc1	RORg inh 7.08µM, VP16 counter inconclusive
CN1CCN(CC(=O)Nc2c(C#N)cnn2-c2ccccc2)CC1	none
COc1ccc(Cl)cc1-c1cc(C(=O)Nc2ccc(C(C)(C)C)cc2)[nH]n1	none (no result: RORg inh, PKM2 activator, VP16 counter)
Cc1cccc(NC(=O)C2CC(=O)N/C(=N/N=C/c3ccco3)S2)c1 (stereo not drawn)	none
CC(=O)Nc1ccc(S(=O)(=O)NCc2ccncc2)cc1	RORg inh 7.1µM, VP16 counter 2µM
Cc1cccc(OCCCCn2c(CO)nc3ccccc32)c1	none (no result: CtBP-E1A blk)
Cc1ccc(-n2cc(CN(C)Cc3ncc[nH]3)c(-c3cccc(C)c3)n2)cc1	VP16 counter 6.31µM, Six1-Eya2 inh inconclusive
CN(C)c1ccc(-c2nc3ccccn3c2/N=C/c2ccc(Br)cc2)cc1	RORg inh 7.1µM, VP16 counter 8.9µM
N=C1C(c2nc3ccccc3[nH]2)=C(O)CN1c1ccccc1	RORg inh 14µM, VP16 counter inconclusive
CC(NC(=O)Cn1ncc(Cl)c(Cl)c1=O)C12CC3CC(CC(C3)C1)C2 (stereo not drawn)	RORg inh 13µM, VP16 counter inconclusive
CN(C)S(=O)(=O)Oc1ccc(C(=O)Nc2cccc(C(F)(F)F)c2)cc1	none
Cn1c(SCC(=O)Nc2ncc(C(F)(F)F)cc2Cl)nnc1-c1ccc(Cl)cc1	RORg inh 10µM, VP16 counter 11µM
O=C(Cc1n[nH]c(=O)c2ccccc12)OCC(=O)c1ccc(OC(F)F)cc1OC(F)F	none (no result: RORg inh, PKM2 activator, VP16 counter)
CCc1[nH]c(=O)[nH]c1C(C)S(=O)(=O)c1ccc(C)cc1 (stereo not drawn)	RORg inh 14µM, VP16 counter inconclusive
CCn1c(COc2ccccc2)nnc1SCC(=O)CC(=O)Nc1ccccc1OC	RORg inh inconclusive, VP16 counter 22µM
CCCc1cc(=O)[nH]c(SCC(=O)N2CCCCCC2)n1	none (no result: RORg inh, PKM2 activator, VP16 counter)
S=c1[nH]nc(-c2ccccn2)n1/N=C/c1ccc(-c2ccccc2Br)o1	RORg inh 10µM, Six1-Eya2 inh inconclusive
COc1cc(NC(=S)NCCc2ccccc2)c(OC)cc1NC(=O)CC(C)C	RORg inh 10µM, VP16 counter inconclusive
COc1ccc(NC(=O)CN2C(=O)COc3ccc(S(=O)(=O)N4CCCCCC4)cc32)cc1	none (no result: CtBP-E1A blk, PKM2 activator)
C/C(=N\NC(=O)c1ccccc1O)c1cccc(NC(=O)c2ccccc2)c1	RORg inh inconclusive (no result: PKM2 activator)
COc1ccc(Cn2c(O)c(C=Nc3ccc(OC)cc3)c3ccccc3c2=O)cc1	none
